High-throughput results from PubChem.
SRC3 inh: human NCOA3 inhibition. Q9Y6Q9. HEK293 GAL4-SRC3 luciferase reporter, luminescence. inhibition, % at 3.6 µM. 360,000 compounds, 0.17% hits. AID 588352;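 active = inhibition above a per-campaign cutoff, the mean of all compounds plus 3 SD, cut at about 60% in these data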;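 also: 0% = DMSO-treated cells and 100% = gossypol-treated cells at 36 µM; higher means less SRC3-driven luciferase light from the GAL4 reporter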
COUP-TFII inh: blocks human COUP-TFII nuclear receptor. P24468. HEK293T NGFI-A luciferase reporter, luminescence. inhibition, % at 8.6 µM. 370,000 compounds, 0.7% hits. AID 686940;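 active = inhibition above a per-plate cutoff, mean inhibition of test wells between control levels plus 3 SD, cut at about 38% in these data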;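 also: cells cotransfected with COUP-TFII expression vector driving the NGFI-A reporter; 0% = median of COUP-TF2 test wells and 100% = reporter-only cells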
NCOA2 inhibitor: human SRC2 (NCOA2) inhibition. Q15596. inhibition, % at 9 µM. 370,000 compounds, 0.17% hits. HEK293 GAL4-SRC2 luciferase reporter, luminescence;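 active = inhibition above the mean inhibition of all tested compounds plus 3 SD, set per campaign, cut at about 52% in these data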;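 also: 0% = DMSO treated cells and 100% = cells given Gossypol at 36 µM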
NR5A2 inv ag: inverse agonists of human LRH-1 (NR5A2). 360,000 compounds, 0.13% hits. HEK293T StAR-luciferase reporter, LRH-1 transfected, 24 h. inhibition, % at 3.6 µM;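 active = inhibition above the mean inhibition of all tested compounds plus 3 SD, cut at about 73% in these data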;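 also: 0% = DMSO wells and 100% = reporter-only cells lacking LRH-1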
NCOA1 inh: human NCOA1 inhibition | 360,000 compounds, 0.12% hits | HEK293 GAL4-SRC1 luciferase reporter, luminescence | Q15788 | AID 588354 | inhibition, % at 3.6 µM;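 active = inhibition above the campaign mean plus 3 SD, with each screening campaign given its own cutoff, cut at about 60% in these data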;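 also: 0% = DMSO treated cells and 100% = gossypol at 36 µM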
Gal4-VP16 ctr: inhibits VP16 reporter, flagging COUP-TFII antagonist hits. shares compounds with COUP-TFII inh. HEK293 Gal4-VP16 luciferase reporter, luminescence. inhibition, % at 8.5 µM. 2,500 compounds, 25% hits. AID 687007; in the data active = inhibition above about 13%
NR2F2 inh conf: confirmation of human COUP-TFII (NR2F2) inhibitors. shares compounds with COUP-TFII inh. HEK293 NGFI-A luciferase reporter, luminescence. AID 687008. inhibition, % at 8.5 µM. 2,500 compounds, 45% hits;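 active = mean inhibition over three repeats above a set limit taken from the earlier primary screen, cut at about 38% in these data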;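 also: 100% = cells given the luciferase reporter alone without the COUP-TF2 vector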
The depositor's hits bear a star; x = no result shown. Shown are actives, neighbours in structure and some others; about 0.81% of the full set was active somewhere.

SMILES | SRC3 inh | COUP-TFII inh | NCOA2 inhibitor | NR5A2 inv ag | NCOA1 inh | Gal4-VP16 ctr | NR2F2 inh conf
O=C(Nc1ccc(Cl)c(C(F)(F)F)c1)c1ccncc1 | 10 | 9 | -1 | 0 | -8 | x | x
O=C(Nc1cccc([N+](=O)[O-])c1)c1cc2ccccc2cc1O | -8 | 63* | -4 | -37 | -32 | -135 | 2
Cc1oc(-c2ccc(Cl)cc2)nc1CS(=O)CC(=O)NCCCN1CCN(Cc2ccccc2)CC1 (stereo not drawn) | 32 | 62* | 31 | 34 | 35 | 8 | 65*
CN(C)c1ccc(CNc2ncnc3sccc23)cc1 | 12 | 66* | 19 | 47 | 25 | 11 | 52*
COc1ccc(C(=O)Nc2ccc(S(=O)(=O)N3CCc4ccccc43)cc2)cc1 | 32 | 59* | 8 | 45 | 13 | -17 | 42*
COc1cccc(C(C)(O)c2nc(-c3ccc(S(C)(=O)=O)cc3)cs2)c1 (stereo not drawn) | 13 | 40* | 9 | 43 | 10 | 3 | 5
CN(C(=O)c1ccc(NC(=O)Cc2ccc(NC(=O)C3CCN(S(=O)(=O)c4cccc([N+](=O)[O-])c4)CC3)cc2)cc1)C1CCCC1 | 2 | -1 | 19 | 5 | -19 | x | x
COc1ccccc1NC(=S)N1CCN(C(=O)C2CCCO2)CC1 (stereo not drawn) | 7 | 11 | -5 | 10 | 10 | x | x
CCCCn1cnc2c(c(-c3ccccc3)c(-c3ccccc3)n2Cc2ccco2)c1=N | 14 | 20 | -32 | 29 | 14 | x | x
O=C(NC1CCCCN(Cc2cccc(C(F)(F)F)c2)C1=O)c1ccc(F)c(F)c1 (stereo not drawn) | x | 10 | -2 | x | x | x | x
Cc1ccc(-n2nc(C)c(=O)c(-c3ccccc3)c2NC(=O)c2cccs2)cc1 | 15 | 12 | -4 | -1 | 16 | x | x
c1ccc(CNc2ncnc3c2oc2ccccc23)nc1 | -48 | 0 | -69 | -44 | -101 | x | x
CCCCCCCCN1C(=O)[C@@H](CC(=O)NCCc2ccccc2OC)C[C@@]2(C(=O)OC)C1=C[C@H](C(C)(C)C)O[C@@H]2C | x | -5 | -16 | x | x | x | x
COc1cc(C=Nc2c(C)cc(C)cc2C)ccc1OC(C)=O | 3 | 50* | -6 | 13 | 2 | 7 | 6
Cc1c(C(=O)OCC2CCCO2)[nH]c2c1C(=O)CC(c1ccc(N(C)C)cc1)C2 (stereo not drawn) | 3 | 37* | 16 | 17 | 3 | -15 | 5
Cc1nc2ncnn2c(N2CCN(c3cccc(C(F)(F)F)c3)CC2)c1C | 28 | 44* | -2 | 10 | -2 | 3 | 20
O=C(NCc1ccc(Cl)s1)C1CCC(=O)N(CCc2ccccn2)C1 (stereo not drawn) | -34 | 3 | -3 | -5 | -11 | x | x
COc1ccccc1N1CCN(C(=O)CSc2nnc3n2C(C)(C)Cc2ccccc2-3)CC1 | 39 | 63* | 28 | 26 | 9 | 4 | 45*
COc1ccc(N2CCN(C(=O)CCCCCn3c(=S)[nH]c4ccc(N5CCOCC5)cc4c3=O)CC2)cc1 | 9 | 42* | 37 | 3 | -3 | 6 | 23
O=C(c1ccc(N2CCCCC2)c([N+](=O)[O-])c1)N1CCN(S(=O)(=O)c2ccccc2)CC1 | -14 | 13 | 20 | 12 | 5 | x | x
O=C(OC12CCCN(C1)/C(=C/c1ccncc1)C2)c1ccco1 (stereo not drawn) | x | 38* | 2 | x | x | 5 | 23
CCn1c(N)nc2c1c(=O)n(C)c(=O)n2C | -26 | 1 | 5 | 23 | 3 | x | x
CC1CC(C)C(=NNC(N)=O)C(C(O)CC2CCC(=O)NC2=O)C1 (stereo not drawn) | 74* | 82* | 58* | 99* | 75* | -12 | 20
CCC(NC(=O)Nc1nnc(C(F)(F)F)s1)(C(F)(F)F)C(F)(F)F | 76* | 67* | 24 | 62 | 56 | 17* | 60*
CNC(=O)NC(=O)C(C)OC(=O)c1c2c(nc3ccccc13)/C(=C/c1cccs1)CC2 (stereo not drawn) | 10 | 46* | 11 | -27 | 7 | -37 | -15
O=C(c1cc(C(=O)N2CCCC2)cc([N+](=O)[O-])c1)N1CCCC1 | -20 | -10 | -15 | -5 | -23 | x | x
O=C(C1CCC(CNS(=O)(=O)c2cccs2)CC1)N1CCN(c2ccc(Cl)cc2)CC1 (stereo not drawn) | 45 | 60* | 14 | 5 | 31 | 4 | 59*
Cc1nn(C)c(Cl)c1S(=O)(=O)N1CCC(CO)(CCc2ccccc2)CC1 | 17 | 18 | 11 | -28 | 3 | x | x
